PubChem BioAssay AID434947 (Broad Institute, 2010)
Screen size: about 2,200 compounds; about 15 (0.7%) were called active. This is one part of a sample in which actives are shown more often than they occur.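 Rule for the calls: active = fitted half-maximal concentration for loss of luminescence signal no more than a set limit of log units above the top tested concentration; inconclusive = flat fit with 30 to 70% signal loss, or invalid fit; inactive = half-maximal concentration above that set limit.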

Assay: ADP-Glo luciferase signal interference – biochemical, luminescence, cell-free, homogeneous, artefact control for GSK3beta inhibitor project, dose response (AID 434947);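 note: kinase-free counter screen of ADP-Glo detection reagents for GSK3beta hits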
Conditions: Cell-free ADP-Glo reagents, 5 uM ADP

Row | SMILES | EC50
1 | COc1cccc2c1cc1c(=O)n(CC(=O)NCCCc3ccccc3)nc(C)n12 | > 30 µM (inactive)
2 | CC(C)(C)C(=O)COC(=O)c1ccc(O)cc1 | > 30 µM (inactive)
3 | O=C(c1cccs1)c1coc2ccc(O)c(CN(CCO)CCO)c12 | > 30 µM (inactive)
4 | COc1cccc(/C=N/Nc2cc(Cl)nc(C)n2)c1O | > 30 µM (inactive)
5 | CCCOc1ccc(-c2c(C(=O)N/N=C(\C)c3ccco3)nnn2-c2nonc2N)cc1 | > 30 µM (inactive)
6 | CN(C)CCCNc1ccc(-c2cc(Nc3cccc(Cl)c3)ncn2)cn1 | > 30 µM (inactive)
7 | COc1ccc(-c2cc(C(=O)N3CCN(C(=O)c4ccco4)CC3)[nH]n2)cc1 | > 30 µM (inactive)
8 | CCOC(=O)c1cnc2c(OC)cccc2c1N1CCN(c2ccc(OC)cc2)CC1 | > 30 µM (inactive)
9 | CCOC(=O)COC(=O)c1ccc(O)cc1 | > 30 µM (inactive)
10 | COc1ccc(/C=C2/Sc3ccc(C(=O)NCCN4CCCCCC4)cc3NC2=O)cc1 | > 30 µM (inactive)
11 | COc1ccc2occ(C(=O)c3cccs3)c2c1 | > 30 µM (inactive)
12 | Nc1nc(NCCc2ccccc2)nc(NCCO)c1[N+](=O)[O-] | > 30 µM (inactive)
13 | Cc1ccc(C(=O)O/N=C\c2ccc(N3CCCCC3)c([N+](=O)[O-])c2)cc1 | > 30 µM (inactive)
14 | CCCc1cc(O)c2c(C)cc(=O)oc2c1 | > 30 µM (inactive)
15 | CCC(C)Nc1nc(N)c([N+](=O)[O-])c(NCc2ccccc2)n1 (stereo unspecified) | > 30 µM (inactive)
16 | COc1cccc(C(=O)CSc2nccn2C)c1 | > 30 µM (inactive)
17 | Cc1ccc(NC(=O)CSCc2ccc(F)cc2)cc1 | > 30 µM (inactive)
18 | COc1ccc(-c2nn(-c3ccccc3)cc2/C=N/O)cc1OC | > 30 µM (inactive)
19 | COc1ccc(C(=O)c2sc(Nc3ccccc3)nc2N)cc1 | > 30 µM (inactive)
20 | Cc1ccc(C(=O)N/N=C2\CCCc3ccccc32)c(C)c1 | > 30 µM (inactive)
21 | Cc1cccc(OCc2nnc(SCC(=O)Nc3sc(C)c(C)c3C#N)n2C)c1 | > 30 µM (inactive)
22 | COc1ccc(-c2cc(C(F)(F)F)nc(SCCC(=O)N3CCOCC3)n2)cc1 | > 30 µM (inactive)
23 | COC(=O)c1nnn(-c2nonc2N)c1CSc1ccc(Cl)cc1 | > 30 µM (inactive)
24 | O=C1Nc2cc(C(=O)NCCCN3CCOCC3)ccc2S/C1=C/c1ccccc1F | > 30 µM (inactive)

Row | SMILES | EC50
25 | CNc1nc(N)c([N+](=O)[O-])c(NCC2CCCO2)n1 (stereo unspecified) | > 30 µM (inactive)
26 | O=C(COc1ccccc1[N+](=O)[O-])N/N=C/c1ccccn1 | > 30 µM (inactive)
27 | NS(=O)(=O)c1cc(C(=O)N=Nc2c(O)[nH]c3ccccc23)ccc1Cl | > 30 µM (inactive)
28 | O=C1Nc2cc(C(=O)NCCCN3CCCC3)ccc2S/C1=C/c1ccccc1F | > 30 µM (inactive)
29 | COc1ccc2nc(C)cc(N3CCOCC3)c2c1 | > 30 µM (inactive)
30 | OCCNc1nc(-c2cccnc2)nc2ccccc12 | > 30 µM (inactive)
31 | COc1cccc2cc(C(=O)OC(C)C(=O)c3ccc(C)cc3)c(=O)oc12 (stereo unspecified) | > 30 µM (inactive)
32 | CCSc1ccc2nnc(-c3cccs3)n2n1 | > 30 µM (inactive)
33 | CC1(C)CC(=O)C2=C(C1)Nc1ccccc1NC2c1ccc(F)cc1 (stereo unspecified) | > 30 µM (inactive)
34 | Cc1[nH]nc2c1C(c1ccc(N(C)C)cc1)C1=C(CC(C)(C)CC1=O)N2 (stereo unspecified) | > 30 µM (inactive)
35 | COc1cccc(C(N)=O)c1 | > 30 µM (inactive)
36 | O=C(Nc1ccccc1)Nc1ccncc1 | > 30 µM (inactive)
37 | CC(C)CCSc1nnc(N)s1 | > 30 µM (inactive)
38 | N#Cc1c(-c2ccccc2)nc(SCC(=O)Nc2ccc(OC(F)(F)Cl)cc2)[nH]c1=O | > 30 µM (inactive)
39 | COc1cccc(C(=O)NCC(=O)N/N=C(C)\C=C\c2ccccc2)c1 | > 30 µM (inactive)
40 | CN1CCN(c2nc(-c3ccccc3)nc(-c3ccccc3)c2C#N)CC1 | > 30 µM (inactive)
41 | CCC(=O)Nc1ccc(Nc2nc(C)c([N+](=O)[O-])c(Nc3ccc(NC(=O)CC)cc3)n2)cc1 | > 30 µM (inactive)
42 | CN(Cc1c(C(=O)N/N=C/c2cccc(F)c2)nnn1-c1nonc1N)c1ccccc1 | > 30 µM (inactive)
43 | CC(=O)Oc1cc(C)cc2oc(=O)cc(-c3ccccc3)c12 | > 30 µM (inactive)
44 | CCOC(=O)c1nnn(CC(=O)Nc2cccc(OC)c2)c1C(=O)OCC | > 30 µM (inactive)
45 | COc1ccccc1/C=C1\C(=O)Nc2ccccc21 | > 30 µM (inactive)
46 | CN1CCN(c2ccccc2NC(=O)c2ccc(Br)o2)CC1 | > 30 µM (inactive)
47 | c1ccc(CNc2nc(-c3cccnc3)nc3ccccc23)cc1 | > 30 µM (inactive)
48 | Cc1ccc2c(c1)cc1c(=O)n(CC(=O)NCCN3CCCC3)nc(C)n12 | > 30 µM (inactive)

Row | SMILES | EC50
49 | O=C(Nc1ccnn1C1CCN(Cc2cccc(OCCO)c2)CC1)C1CCCC1 | > 30 µM (inactive)
50 | COc1ccc(C(=O)O/N=C(/C)c2cccs2)cc1 | 16.2 µM (active)
51 | Cc1[nH]nc2c1C(c1cccs1)C1=C(CCCC1=O)N2 (stereo unspecified) | > 30 µM (inactive)
52 | CCCn1c(SCC(=O)Nc2ccc(Cl)cn2)nnc1C1CC1 | > 30 µM (inactive)
53 | CSc1nc(NCCCN(C)C)c2c3c(sc2n1)CN(C)CC3 | > 30 µM (inactive)
54 | N#CCCn1cc(/C=N/O)c(-c2cccc([N+](=O)[O-])c2)n1 | > 30 µM (inactive)
55 | CC(C)OCCCN1CN(S(=O)(=O)c2cccc(Cl)c2)c2nc3ccccc3nc21 | > 30 µM (inactive)
56 | CC(=O)C(Sc1ccc2nnc(-c3ccc(F)cc3)n2n1)C(C)=O | > 30 µM (inactive)
57 | CC(C)N1C(=O)N(c2ccc(Cl)cc2)C(C)(O)CC1(C)C (stereo unspecified) | > 30 µM (inactive)
58 | Cc1ccc(SCC(=O)N2CC(C)OC(C)C2)cc1 (stereo unspecified) | > 30 µM (inactive)
59 | O=[N+]([O-])c1cc(/C=N/O)ccc1N1CCCC1 | > 30 µM (inactive)
60 | COc1ccc(C(=O)O/N=C(\C)c2ccccc2)cc1 | 24 µM (active)
61 | Cc1ccc(C(=O)O/N=C(\N)c2ccccn2)c(Cl)c1 | 26.6 µM (active)
62 | Cc1ccc(-c2nn(-c3ccccc3)cc2/C=N/NS(=O)(=O)c2ccccc2)cc1 | > 30 µM (inactive)
63 | CC(OC(=O)c1nsc(Cl)c1Cl)C(=O)NCc1ccco1 (stereo unspecified) | > 30 µM (inactive)
64 | CC(C)N1CCc2c(sc(NC(=O)CCS(=O)(=O)c3ccccc3)c2C(N)=O)C1 | > 30 µM (inactive)
65 | NC1=NC(=Nc2ccccc2)c2ccccc21 | > 30 µM (inactive)
66 | NC(=O)c1ccc(Oc2ccc(Cl)c3ccccc23)c([N+](=O)[O-])c1 | > 30 µM (inactive)
67 | CCN(CC)Cc1c(O)ccc2occ(C(=O)c3ccc(OC)cc3)c12 | > 30 µM (inactive)
68 | Cc1csc(SCC(=O)Nc2ccc(Cl)cn2)n1 | > 30 µM (inactive)
69 | N#Cc1cccc(-c2nnc(SCc3ccccc3C#N)o2)c1 | > 30 µM (inactive)
70 | CCOC(=O)c1cnc2c(C)cccc2c1Nc1ccc(N2CCOCC2)cc1 | > 30 µM (inactive)
71 | COCc1c(C(=O)Nc2ccc(Cl)cc2F)oc2ccccc12 | > 30 µM (inactive)
72 | COc1ccc(N(C(=O)c2ccncc2)S(=O)(=O)c2cccc([N+](=O)[O-])c2)cc1 | > 30 µM (inactive)

Row | SMILES | EC50
73 | Cc1ccc2c(C)c(C(=O)Nc3nnc(C)s3)oc2c1 | > 30 µM (inactive)
74 | Cc1cc(C(=O)c2ccccc2)c(NC(=O)CN2CCOCC2)s1 | > 30 µM (inactive)
75 | COc1cc(/C=C2/SC(=Nc3ccc(O)cc3)NC2=O)ccc1O | > 30 µM (inactive)
76 | CN(c1ncnc(N)c1[N+](=O)[O-])C1CCCCC1 | > 30 µM (inactive)
77 | COCCOc1ccc(C(F)(F)F)cc1NC(=O)COC(=O)c1cc[n+]([O-])cc1 | > 30 µM (inactive)
78 | Cn1cc(S(=O)(=O)NCc2ccc(F)cc2)c(=O)n(C)c1=O | > 30 µM (inactive)
79 | CCCCc1cc(=O)oc2cc(C)cc(OC(C)C(=O)O)c12 (stereo unspecified) | > 30 µM (inactive)
80 | CC1(C)CC(=O)C=C(Nc2ccc(F)cc2)C1 | > 30 µM (inactive)
81 | CSc1nc(N)c2c3c(sc2n1)CN(C)CC3 | > 30 µM (inactive)
82 | Cc1nn(-c2ccccn2)c2c1C(c1ccsc1)C1=C(CCCC1=O)N2 (stereo unspecified) | > 30 µM (inactive)
83 | CCCCn1nc(NC(=O)COC)c2cc3cc(OC)ccc3nc21 | > 30 µM (inactive)
84 | CCOC(=O)/C(C#N)=C/c1cn(CCC(=O)O)nc1-c1ccccc1 | > 30 µM (inactive)
85 | COc1cc(OC)c(OC)cc1CNCC1COc2ccccc2O1 (stereo unspecified) | > 30 µM (inactive)
86 | CCN1CCc2c(sc(NC(=O)Cc3ccccc3)c2C(N)=O)C1 | > 30 µM (inactive)
87 | Cc1csc2c(=O)n(CCO)c(=O)[nH]c12 | > 30 µM (inactive)
88 | COc1cccc(Nc2nc(-c3ccccc3)nc3ccccc23)c1 | > 30 µM (inactive)
89 | CSc1nc2c(c(=O)[nH]1)C(c1ccccc1)C1=C(CC(C)(C)CC1=O)N2 (stereo unspecified) | > 30 µM (inactive)
90 | COc1ccc(-c2nn(-c3ccccc3)cc2/C=N/N2C(=O)CSC2=S)cc1 | > 30 µM (inactive)
91 | Cc1nn(-c2ccccc2)c2c1cc1c(=O)n(C)c(=O)nc-1n2-c1ccccc1F | > 30 µM (inactive)
92 | c1ccc(OCCCn2nnc(-c3ccncc3)n2)cc1 | > 30 µM (inactive)
93 | O=C(NCC(c1ccco1)N1CCc2ccccc21)c1c(F)cccc1F (stereo unspecified) | > 30 µM (inactive)
94 | COc1cccc(N=Nc2c(N)[nH][nH]c2=O)c1 | > 30 µM (inactive)
95 | O=C1CC(c2ccc(O)c(O)c2)Oc2cc(O)cc(O)c21 (stereo unspecified) | > 30 µM (inactive)
96 | O=C(CCSc1nnc(-c2ccncc2)o1)Nc1ccc(F)cc1 | > 30 µM (inactive)
